Results on 41 compounds are retold here after PubChem BioAssay AID743449 (Broad Institute, 2014).

Out of some 9,900 compounds screened, about 90 (0.9%) were called active. Not shown: some 2% with an inconclusive outcome.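 How the source made its calls: active means mean normalized replicate activity at least 50 and at least half of replicates each reaching 50; inconclusive means only one of the two criteria met; inactive means neither criterion met.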 The entries come from a sample that favours actives as a whole.

The experiment is described as follows: reduction of CTGF mRNA in DLD1 cells – DLD1 colon cancer cells, RT-qPCR, single point, primary screen (AID 743449).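 Further: 0% = neutral control wells and 100% = dasatinib control wells; higher means stronger suppression of CTGF expression like dasatinib.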 Conditions: 24 h, at 12.5 µM, active compounds read high. For orientation: Real-time PCR tracks product formation cycle by cycle.
What is called inhibition is the relative decrease from the control value, in per cent. For `COCC(=O)NC[C@@H]1[C@@H](c2ccccc2)[C@H](CO)N1C(=O)c1ccccc1`, the inhibition is 19.2% (inactive).
With `COCCNC(=O)c1cc2c(c(-c3cccc(C4=CCCCC4)c3)n1)[C@@H](CCO)N([S@](=O)C(C)(C)C)C2`, the inhibition was -10.8% (inactive).
In the case of `COc1ccccc1C(=O)Nc1ccc2c(c1)C(=O)N(C)C[C@@H](OC)[C@@H](C)CN(C(C)=O)[C@@H](C)CO2`, the inhibition is -6.31% (inactive).
In the case of `C[C@@H]1CN([C@@H](C)CO)C(=O)c2ccccc2-c2ccccc2CO[C@H]1CN(C)C(=O)Nc1ccc(-c2ccccc2)cc1`, the inhibition was 73.6% (active).
Consider `CC(C)[C@H]1CC=CC[C@@H](C)Oc2ccccc2C(=O)N(C)[C@H](C(C)C)C(=O)N1` (mixture of isomers), for which the inhibition is 34.9% (inactive).
Turning to `CCS(=O)(=O)Nc1ccc2c(c1)C(=O)N(C)[C@H]1CC[C@H](CC(=O)NCc3ccc(OC)cc3)O[C@@H]1CO2`, the inhibition is -27.1% (inactive).
Regarding `CN1C(=O)c2cc(NS(=O)(=O)c3ccccc3F)ccc2OC[C@H]2O[C@H](CC(=O)NC3Cc4ccccc4C3)CC[C@H]21`, the inhibition is -1.53% (inactive).
The result for `O=C(Nc1ccc(-c2ccccc2)cc1)[C@H]1[C@H](CO)[C@H]2Cn3c(cccc3=O)[C@H]2N1CC1CCOCC1` reads 14.4% (inactive).
Next, `C[C@@H]1CN([C@@H](C)CO)C(=O)CCCn2nncc2CO[C@@H]1CN(C)C(=O)c1cc(-c2ccccc2)on1`: 55.9% (active); `COCC(=O)N1[C@H](CO)[C@H](c2ccc(C#CC(C)C)cc2)[C@@H]1CNC(C)=O`: 26.8% (inactive); `COc1ccc(CN(C)C[C@H]2Oc3ccc(NC(=O)Nc4ccc5c(c4)OCO5)cc3CC(=O)N([C@@H](C)CO)C[C@H]2C)cc1`: 57.9% (active).
`Cc1noc(C)c1NC(=O)N(C)C[C@@H]1Oc2cc(C#CCN(C)C)ccc2S(=O)(=O)N([C@H](C)CO)C[C@H]1C`: the inhibition is -1.27% (inactive).
On to `COc1cccc(C#Cc2ccc3c(c2)O[C@@H](CN(C)C(=O)CN2CCOCC2)[C@@H](C)CN([C@@H](C)CO)S3(=O)=O)c1`, for which the inhibition is 50.7% (active).
On to `Cc1cccc(S(=O)(=O)N[C@@H]2CC[C@@H](CCNC(=O)Nc3cc(F)ccc3F)O[C@H]2CO)c1`, for which the inhibition was -12.4% (inactive).
`C[C@H](CO)N1C[C@H](C)[C@@H](CN(C)S(=O)(=O)c2cccs2)Oc2ccc(NC(=O)Nc3cccc4ccccc34)cc2C1=O`: the inhibition is 3.66% (inactive).
In the case of `C[C@H]1CN([C@@H](C)CO)C(=O)c2cc(-c3ccncc3)cnc2O[C@@H]1CN(C)C(=O)CN1CCOCC1`, the inhibition was 4.89% (inactive).
Regarding `O=C(Nc1ccc2c(c1)[C@@H]1C[C@H](CC(=O)N3CCc4ccccc4C3)O[C@@H](CO)[C@@H]1O2)c1ccc2c(c1)OCO2`, the inhibition was -4.94% (inactive).
On to `COc1ccc(-c2ccc([C@@H]3[C@@H](CO)N4C(=O)CN(C(=O)Cc5ccccn5)C[C@@H]34)cc2)cc1`, for which the inhibition is 16.8% (inactive).
With `C[C@H]1CN([C@@H](C)CO)C(=O)Cc2cc(NC(=O)C3CCCCC3)ccc2O[C@H]1CN(C)Cc1ccc(Cl)c(Cl)c1`, the inhibition was 35.6% (inactive).
For the compound `O=C(C[C@H]1CC[C@@H](NC(=O)c2cccnc2)[C@@H](CO)O1)NCc1ccc(Cl)c(Cl)c1`, the inhibition was 26.4% (inactive).
Regarding `COc1ccccc1C#Cc1ccc([C@@H]2[C@H]3CN(C(=O)C4CCC4)CCCCN3[C@H]2CO)cc1`, the inhibition is 14.7% (inactive).
Next, `C[C@H]1CN([C@@H](C)CO)C(=O)c2ccccc2-c2ccccc2CO[C@H]1CN(C)Cc1cccc2c1OCCCO2`: 24% (inactive).
As to `COc1ccccc1C#Cc1ccc([C@@H]2[C@@H](CO)N3CCCCN(C(=O)C4CCC4)C[C@H]23)cc1`, the inhibition is 4.8% (inactive).
Next, `Cc1noc(C)c1S(=O)(=O)N(C)C[C@H]1OCCCC[C@@H](C)Oc2ccc(NC(=O)CCC(F)(F)F)cc2C(=O)N([C@@H](C)CO)C[C@H]1C`: -10.5% (inactive).
For the compound `C[C@@H]1CN([C@H](C)CO)S(=O)(=O)c2ccc(C#Cc3cccc(F)c3)cc2O[C@@H]1CN(C)S(=O)(=O)c1cn(C)cn1`, the inhibition was 72.6% (active).
Take `COCCNC(=O)C[C@@H]1C[C@H]2c3cc(NC(=O)CN(C)C)ccc3O[C@H]2[C@H](CO)O1`: the inhibition is 0.098% (inactive).
For `Cc1cccc(-c2ccc([C@@H]3[C@@H](CO)N4CCCCN(S(=O)(=O)c5ccccc5F)C[C@@H]34)cc2)c1`, the inhibition is 63.6% (active).
The result for `COc1ccc(C(=O)N2C[C@H]3[C@@H](c4ccccc42)[C@@H](CO)N3Cc2ccccc2Cl)cc1` reads -11.9% (inactive).
Next, `COc1ccccc1CN1[C@@H]2c3ccc(C4=CCCC4)c(=O)n3C[C@H]1[C@H](CO)[C@H]2C(=O)N(C)C`: 2.56% (inactive); `COc1ccc(NC(=O)N[C@H]2CC[C@H](CCNC(=O)CN3CCOCC3)O[C@H]2CO)cc1`: -23.1% (inactive); `C[C@H](CO)N1C[C@H](C)[C@H](CN(C)Cc2ccc(Oc3ccccc3)cc2)OCc2ccccc2-c2ccccc2C1=O`: 59% (active).
The result for `O=C(CN1CCOCC1)N1CC(=O)N2[C@H](C1)[C@@H](c1ccc(-c3cccc(F)c3)cc1)[C@@H]2CO` reads 10.6% (inactive); that for `Cc1cccc(-c2ccc([C@@H]3[C@@H](CO)N4CCCCN(S(=O)(=O)c5ccccc5F)C[C@H]34)cc2)c1`, 15.5% (inactive).
In the case of `COc1cccc(-c2ccc([C@H]3[C@@H](CO)N(C(=O)Cc4ccncc4)[C@H]3C#N)cc2)c1`, the inhibition is -2.53% (inactive).
For the compound `C[C@@H]1CN([C@H](C)CO)C(=O)CCCn2nncc2CO[C@H]1CN(C)Cc1cccc(C(F)(F)F)c1`, the inhibition is 20.5% (inactive).
As for `COc1ccc2c3c(n(C)c2c1)[C@H](CO)N(C)CC31CCN(C(=O)NC(C)C)CC1`, the inhibition was 18.6% (inactive).
For the compound `C[C@@H]1CCCCO[C@H](CN(C)Cc2ccncc2)[C@H](C)CN([C@H](C)CO)C(=O)c2cc(NC(=O)Cc3ccccc3)ccc2O1`, the inhibition was 7.17% (inactive).
Next, `CCCNC(=O)N1[C@@H]2Cn3c(cccc3=O)[C@H]1[C@@H](C(=O)N1CCC(Cc3ccccc3)CC1)[C@@H]2CO`: -24.7% (inactive).
For `COc1ccc(S(=O)(=O)Nc2ccc3c(c2)C(=O)N([C@@H](C)CO)C[C@H](C)[C@@H](CN(C)S(=O)(=O)c2ccc(Cl)cc2)OCCCC[C@@H](C)O3)cc1`, the inhibition is 50.6% (active).
For `CN1C(=O)c2cc(NS(=O)(=O)c3ccccc3F)ccc2OC[C@@H]2O[C@@H](CC(=O)NC3Cc4ccccc4C3)CC[C@@H]21`, the inhibition was 108% (active).
As to `CCNC(=O)c1cc2c(c(-c3cccc(-c4ccccc4F)c3)n1)[C@H](CCO)N(C(=O)CC1CC1)C2`, the inhibition is -97.9% (inactive).
